PGC1a acetyl inh: lowers PGC1a acetylation signal in U2OS cells. AlphaScreen anti-acetyl-lysine; with virally co-expressed GCN5 acetyltransferase. 0.17% of 350,000 active. AID 651687. inhibition, % at 15.6 µM;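 active means every replicate shows inhibition of at least 40%; inconclusive means mean inhibition at least 40% but some replicate below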;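 further: 0% = neutral control wells and 100% = positive control wells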
Env fusion inh: HIV envelope-mediated fusion inhibition; inhibition, % at 12.3 µM; 1.1% of 360,000 active; HeLa-JRFL Env/CEM21 cell fusion, luciferase;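 active means mean replicate inhibition score of at least 50 and every replicate individually at or above 50; inconclusive means only one of the two criteria met; inactive means mean below 50 and not all replicates reaching 50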;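 further: 0% = plate neutral controls and 100% = maraviroc near 300 nM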
NSD2 inh: blocks human histone methyltransferase NSD2; O96028; NSD2 peptide methylation, AlphaScreen, 120 min; inhibition, % at 12.5 µM; 0.54% of 310,000 active; in the data active means inhibition above about 50%
Target sequence (O96028 whole entry, looked up): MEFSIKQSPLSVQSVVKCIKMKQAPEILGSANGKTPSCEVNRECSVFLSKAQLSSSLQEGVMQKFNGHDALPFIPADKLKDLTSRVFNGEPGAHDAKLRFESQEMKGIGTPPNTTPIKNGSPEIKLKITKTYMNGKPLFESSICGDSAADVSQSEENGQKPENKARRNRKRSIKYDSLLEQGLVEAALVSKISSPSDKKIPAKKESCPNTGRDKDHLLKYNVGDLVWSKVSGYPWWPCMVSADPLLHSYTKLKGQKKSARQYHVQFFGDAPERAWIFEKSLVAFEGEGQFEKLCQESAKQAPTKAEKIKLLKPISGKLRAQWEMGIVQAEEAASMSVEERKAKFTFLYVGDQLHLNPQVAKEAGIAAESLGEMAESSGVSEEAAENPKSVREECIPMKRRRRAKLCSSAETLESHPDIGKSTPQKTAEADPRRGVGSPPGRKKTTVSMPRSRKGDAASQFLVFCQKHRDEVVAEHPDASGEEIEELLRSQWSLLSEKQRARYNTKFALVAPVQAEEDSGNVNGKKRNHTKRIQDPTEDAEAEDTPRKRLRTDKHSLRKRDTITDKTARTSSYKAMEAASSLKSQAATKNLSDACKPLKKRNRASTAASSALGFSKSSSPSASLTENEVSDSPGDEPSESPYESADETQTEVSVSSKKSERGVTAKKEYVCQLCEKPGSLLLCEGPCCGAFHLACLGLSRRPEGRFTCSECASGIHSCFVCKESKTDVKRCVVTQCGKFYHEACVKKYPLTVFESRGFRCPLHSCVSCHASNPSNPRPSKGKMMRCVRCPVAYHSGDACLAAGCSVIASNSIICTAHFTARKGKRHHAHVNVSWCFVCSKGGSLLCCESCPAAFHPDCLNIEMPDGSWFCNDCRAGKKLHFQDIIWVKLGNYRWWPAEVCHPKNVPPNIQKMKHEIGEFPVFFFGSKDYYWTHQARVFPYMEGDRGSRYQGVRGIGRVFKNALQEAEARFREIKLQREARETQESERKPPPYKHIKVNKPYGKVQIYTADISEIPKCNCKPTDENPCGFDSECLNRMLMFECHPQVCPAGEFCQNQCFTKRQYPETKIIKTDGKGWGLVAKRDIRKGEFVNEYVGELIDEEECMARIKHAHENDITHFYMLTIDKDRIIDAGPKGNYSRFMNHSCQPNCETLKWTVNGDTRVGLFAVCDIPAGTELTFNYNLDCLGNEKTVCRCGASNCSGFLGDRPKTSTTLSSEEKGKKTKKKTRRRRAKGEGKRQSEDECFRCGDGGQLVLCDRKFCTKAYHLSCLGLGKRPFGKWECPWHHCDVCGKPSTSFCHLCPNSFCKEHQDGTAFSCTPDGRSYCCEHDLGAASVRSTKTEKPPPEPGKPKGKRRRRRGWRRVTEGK
MLL AF4-AF9 inh: MLL-AF4/AF9 protein interaction inhibition; P42568; AlphaScreen, biotin-AF4 peptide binding to FLAG-AF9; inhibition, % at 10 µM; 0.47% of 350,000 active; AID 651704;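 active means every replicate reaching a set inhibition limit, whatever the replicate mean, cut at about 25% in these data; inconclusive means mean inhibition reaches that limit but some replicates miss it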;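 further: 0% = plate neutral control median and 100% = total signal loss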
GSIS activator: GLuc luminescence reporter in INS-1E cells, primary screen for activators of glucose-dependent secretion of insulin. INS-1E GLuc reporter insulin secretion, 2-3 h. activation, % at 16.6 µM. 0.61% of 370,000 active;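 active means lowest replicate activation of at least 40%, so every replicate reaches that level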;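 further: 0% = median of neutral control wells and 100% = median of IBMX positive control wells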
* hit, by the source's call; ? = inconclusive; . = no result given; [ ] = another dose, or the depositor's remark. Hits are enriched below; roughly 2.1% of the tested compounds scored in any of these assays.

SMILES	PGC1a acetyl inh	Env fusion inh	NSD2 inh	MLL AF4-AF9 inh	GSIS activator
CCCCc1c(-c2ccccc2OC)ncn1C(C)c1ccc(Cl)cc1 (stereo not given)	.	-7.7	3.7	12.3	54.6*
CC1=NN(c2ccccc2)C(=O)C1/C=C1\NC(=S)NC1=O (stereo not given)	.	2.2	102.3*	1.4	-8.4
Cc1ccc(S(=O)(=O)N(C)C[C@H]2Oc3cc(-c4cccc(F)c4)ccc3S(=O)(=O)N([C@H](C)CO)C[C@H]2C)cc1	-5.3	64.1*[16.7 µM]	.	-1.7	6.0
Cc1ccc(S(=O)(=O)Nc2ccc3c(c2)C(=O)N([C@H](C)CO)C[C@H](C)[C@@H](CN(C)C(=O)Nc2ccc(C(F)(F)F)cc2)OCCCC[C@H](C)O3)cc1	14.4	8.2[16.7 µM]	.	-3.2	6.6
O=C(N/N=C\c1ccc(OC(=O)c2cccs2)cc1)c1ccc(Cl)cc1	.	10.2	-2.5	-2.7	-8.7
O=C(O)CCCN1C(=O)/C(=C\c2ccco2)SC1=S	-7.1	-6.3	100.6*	-2.9	19.3
COC(=O)C1=C(C)N(Cc2cccc(C(F)(F)F)c2)C(=NCc2ccc3c(c2)OCO3)NC1CCc1ccccc1 (stereo not given)	.	41.2	.	.	114.2*
COC(=O)CN(c1cccc(C)c1)S(=O)(=O)c1ccccc1	-5.7	-6.5	-3.9	2.1	46.1*
CCOC(=O)C(Oc1ccc2c(-c3ccccc3)cc(=O)oc2c1C)c1ccccc1 (stereo not given)	-2.1	2.8	-2.5	2.4	13.1
Nc1ccc(Nc2ccc([N+](=O)[O-])cc2[N+](=O)[O-])cc1	.	-9.8	17.1	26.6*	-5.9
C=C[C@@H](C)N(Cc1ccc(OC)cc1)S(=O)(=O)N(Cc1ccccc1)[C@H](C=C)C(C)C	-8.0	88.9*	.	-9.1	-35.3
C[C@@H]1CN([C@@H](C)CO)S(=O)(=O)c2ccc(-c3ccccc3)cc2O[C@H]1CN(C)Cc1ccccc1	29.7	55.2*[16.7 µM]	.	.	-12.8
CCCc1nnc2c(N(C)S(=O)(=O)c3ccc(C)cc3)nc3ccccc3n12	.	14.5	-0.3	-3.4	68.2*
CCOc1ccc(N(CC(=O)NCc2ccc3c(c2)OCO3)C(=O)c2csnn2)cc1	10.9	-10.8	-1.4	-1.8	-3.3
COC(=O)CN(C(=S)Nc1ccc(F)cc1)C1CC(=O)N(c2ccc(OC)cc2)C1=O (stereo not given)	-6.6	71.2*	-1.5	.	.
CC(C)C[C@@H]1NC(=O)[C@H](Cc2ccccc2)N(C)C(=O)[C@H](C)NC(=O)c2ccccc2NC(=O)[C@H](Cc2ccc(O)cc2)N(C)C1=O	4.4	.	.	-0.3	-1.9
O=S(=O)(Nc1ccccc1F)c1cccc(NC(=S)NCCN2CCOCC2)c1	.	3.6	0.3	1.7	-3.9
CC(=O)N1C(c2ccccc2O)C[C@]2(C)CC(=O)NC12 (stereo not given in full)	7.7	4.2	-0.3	0.9	13.8
Cc1cc(Nc2ccccc2)nc(NCc2ccccc2)n1	.	26.5	-2.1	2.5	-32.4
COc1cc(C(=O)OCc2cc(=O)oc3c(C)c(C)ccc23)ccc1OC(F)F	-4.9	19.8	-1.4	-2.2	2.1
O=S1(=O)CCO[C@H]2Cc3ccccc3[C@H]2N1Cc1cccc(C(F)(F)F)c1	-19.1	66.3*	.	-1.1	-10.5
Cc1cc(N(CCO)CCO)ccc1N=Nc1cc(F)ccc1F	10.2	-5.1	31.7	35.2*	20.4
O=C(Nc1ccccc1)C1Cc2c(-c3ccccc3Oc3ccccc3)ccnc2O1 (stereo not given)	-21.2	10.7	1.5	-2.7	-11.6
CCOC(=O)/C(=N\Nc1ncnc2ccccc12)c1ccc(C)cc1	-0.3	-10.1	4.7	42.0*	-24.7
O=C(Nc1ccc(F)cc1)c1cccnc1Oc1ccccc1	6.5	-4.8	-2.7	-0.3	88.7*
SMILES	PGC1a acetyl inh	Env fusion inh	NSD2 inh	MLL AF4-AF9 inh	GSIS activator
CC(CCc1ccccc1)NC(=O)CC(C)c1ccccc1 (stereo not given)	.	-24.0	-10.2	-3.3	-18.2
COc1ccc2[nH]c3c(N4CCC(O)(c5cccc(C(F)(F)F)c5)CC4)ncnc3c2c1	-11.8	100.1*	0.9	.	.
CCOc1ccc(NC(=O)CSc2nc(O)c(C)c(=O)n2-c2ccc(F)cc2)cc1	.	-1.0	-5.1	2.0	-10.5
COc1ccccc1CCn1cnc(-c2ccc(Cl)cc2)c1CC(C)C	.	24.6	.	7.1	306.8*
CCc1ccc(NC(=O)C2=CC(c3ccc(OC)c(OC)c3)=NS(=O)(=O)N2C)cc1	-1.6	56.0*	.	7.8	-5.8
CS(=O)(=O)c1ccc(Cl)c(NC(=O)COC(=O)Cc2c[nH]c3ccccc23)c1	5.4	.	-0.6	?	51.6*
Cn1cnc(S(=O)(=O)N2CC[C@@H]3[C@H](CO)Nc4ccc(-c5cccc(F)c5)cc4[C@@H]32)c1	-26.8	.	.	-1.4	-4.3
Nc1scc2c(C(=O)N/N=C/c3ccc(Cl)cc3)nn(-c3ccccc3)c(=O)c12	.	-29.6	73.2*	.	.
CCOc1ccccc1/C=N/NC(=O)c1cccc(Cl)c1	.	2.9	0.0	.	2.2

Screening data deposited in PubChem BioAssay by Broad Institute.
